Reference: PubChem BioAssay (NCATS)
“And” between values parts separate entries of the source, which are not always exact repeats. Equal entries are not always repeated. Inconclusive results are not listed. The source made the active and inactive calls. Unless noted, calls follow the shape of the dose curve; as a rule, active = well fitted curve in the direction sought with a large enough effect; inconclusive = small, poorly fitted or top-dose-only effect, or another doubt; inactive = no such curve, though single readings can be large; an effect the other way counts as inactive or inconclusive.

Key:
[1] = Cell Viability - N2a (AID 540);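 also: plate controls were DMSO alone for no effect and tamoxifen control for full effect; nearly all actives have a fitted effect of over 45% in size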
Method in brief: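 First, 1500 N2a cells per well incubate 5 hr at 37 °C; next, compounds are added and incubated 40 hr at 37 °C; finally CellTiter-Glo is added and luminescence read after 20 min, with AC50 derived by Hill modeling.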

[2] = Cell Viability - HUV-EC-C (AID 542); also: nearly all actives have a fitted effect of over 35% in size; also: potency is read from the fitted curve at half-maximal effect; as to activity change, negative = cytotoxicity: % is scaled to controls: 0 for no effect and ±100 for the full control effect
Method in brief: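 Decrease in cellular ATP, quantified by luciferase luminescence, reflects toxicity in normal human vascular endothelial HUV-EC-C cells given compound for 40 hr in complete culture medium. Values are AC50s from concentration-response curves.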

[3] = Cell Viability - H-4-II-E (AID 543); also: nearly all actives have a fitted effect of over 35% in size; also: potency is read from the fitted curve at half-maximal effect
Method in brief: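 Here, cytotoxicity is measured in the rat hepatoma line H-4-II-E as loss of intracellular ATP after 40 hr compound treatment, detected by luciferase luminescence.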

[4] = Cell Viability - SH-SY5Y (AID 544); also: nearly all actives have a fitted effect of over 55% in size; also: potency is read from the fitted curve at half-maximal effect
Method in brief: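 Cytotoxicity is scored as a concentration-dependent fall in intracellular ATP in human SH-SY5Y cells treated 40 hr in complete culture medium. Potency is expressed as AC50 from a Hill equation fit.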

[5] = Cell Viability - Renal Proximal Tubule (AID 545); also: nearly all actives have a fitted effect of over 40% in size
Method in brief: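 Rat renal proximal tubule primary cells, 1000/well, exposed to compounds for 40 hr at 37 °C in complete medium; cellular ATP read by CellTiter-Glo luminescence. AC50 from concentration-response fitted with standard Hill equation.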

[6] = Cell Viability - Mesenchymal (AID 546);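 also: cells exposed to compound for 40 hours before reading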
Method in brief: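 AC50 values reflect the drop in intracellular ATP in a human kidney mesenchymal line derived from normal glomeruli. Treatment lasts 40 hr at 37 °C in complete medium, and the signal comes from CellTiter-Glo luminescence.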

[7] = Cellular Toxicity (caspase-3) HepG2 (AID 654);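 also: cells exposed to compound for 16 hours before reading; 0% = DMSO alone and 100% = caspase signal from 100 µM tamoxifen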
Method in brief: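 qHTS, HepG2, 1500 cells/well, complete medium; cpd 16 h 37 °C; Caspase-Glo 3/7, 20 min RT; lum. Norm: DMSO vs 100 uM tamoxifen; AC50 Hill fit.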

[8] = Cellular Toxicity (caspase-3) Jurkat (AID 655); settings: Jurkat caspase-3 activation, luminescence, DMSO = 0%, tamoxifen = 100%; at 92.2 µM (top of the series);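 also: cells exposed to compound for 16 h at 37 °C before reading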
Method in brief: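 Jurkat cells (5000/well) in complete medium exposed 16 h at 37 C; caspase-3/7 activity read by Caspase-Glo luminescence after 20 min at room temperature. Normalized to DMSO and 100 uM tamoxifen; AC50 from Hill fits.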

[9] = Cellular Toxicity (caspase-3) HUV-EC-C (AID 656); also: potency is read from the fitted curve at half-maximal effect
Method in brief: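 HUV-EC-C cells (1000/well) in complete medium, compound-treated 16 h at 37 °C; caspase-3/7 activity read by Caspase-Glo 3/7 luminescence. Normalized to DMSO (basal) and 100 uM tamoxifen (100%); AC50 from Hill-equation concentration-response fits.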

[10] = Cellular Toxicity (caspase-3) SHSY5Y (AID 657)
Method in brief: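 SH-SY5Y human neuroblastoma cells, 1500/well, exposed to compound for 16 hours at 37 °C in complete medium. Caspase-3/7 activity read by Caspase-Glo luminescence after 1 hr at room temperature, normalized to DMSO and 10 uM staurosporine; AC50 from Hill fit.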

[11] = Cellular Toxicity (caspase-3) BJ (AID 658);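 also: 0% = DMSO basal and 100% = 10 µM staurosporine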
Method in brief: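 Readout: Caspase-Glo 3/7 luminescence increase in BJ cells after 16 hr treatment at 37 °C. Staurosporine and tamoxifen served as positive controls; AC50 values came from Hill modelling of data normalized to DMSO and 10 uM staurosporine.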

[12] = Cellular Toxicity (caspase-3) MRC-5 (AID 659);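 also: 0% = DMSO basal and 100% = 10 µM staurosporine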
Method in brief: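 Concentration-dependent caspase 3/7 activation is measured in human normal lung fibroblasts (MRC-5) following 16-hour treatment. AC50 values come from standard Hill-equation modeling of luminescence normalized to DMSO and 10 uM staurosporine.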

[13] = Cellular Toxicity (caspase-3) Mesangial (AID 660);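 also: cells exposed to compound for 16 h before the caspase read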
Method in brief: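 Concentration-response qHTS: compound-induced rise in caspase 3/7 luminescence in human mesangial cells after 16 h, normalized to DMSO and 100 uM tamoxifen controls.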

[14] = Cellular Toxicity (caspase-3) SK-N-SH (AID 661);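 also: 0% = DMSO basal and 100% = 10 µM staurosporine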
Method in brief: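 Caspase 3/7 activation is measured as a luminescence increase from aminoluciferin released by substrate cleavage in SK-N-SH cells after 16 hr compound treatment; values are AC50 from concentration-response curves.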

[15] = Cellular Toxicity (caspase-3) H-4-II-E (AID 663);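 also: cells exposed to compound for 16 hr before readout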
Method in brief: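 Apoptosis induction is scored as increased luminescence from caspase 3/7 substrate cleavage in rat hepatoma H-4-II-E cells exposed to compound for 16 hr. Activity is scaled between DMSO and 100 uM tamoxifen.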

[16] = Cellular Toxicity (caspase-3) Hek293 (AID 664);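 also: cells exposed to compound for 16 h at 37 °C before readout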
Method in brief: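 Activation of caspase-3/7 is measured as increased luminescence from cleaved peptide-aminoluciferin substrate in HEK293 cells treated 16 hours at 37 °C. AC50 values come from Hill-equation fits of concentration-response data.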

[17] = Cellular Toxicity (caspase-3) N2a (AID 665);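 also: compound exposure lasted 16 h at 37 °C before readout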
Method in brief: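 Plated mouse neuroblastoma N2a cells received titrated compounds for 16 h in complete medium. Caspase activity was then detected with a peptide-aminoluciferin luminescent reagent.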

[18] = Cellular Toxicity (caspase-3) NIH 3T3 (AID 666);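 also: caspase signal read after 16 h compound exposure; 0% = DMSO basal and 100% = 100 µM tamoxifen stimulation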
Method in brief: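 Concentration-response qHTS in NIH 3T3 mouse fibroblasts scores caspase-3/7 activation as rising luminescence after 16 hr compound exposure. Signals are scaled between DMSO-only and 100 uM tamoxifen.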

[19] = target: 3',5'-cyclic-AMP phosphodiesterase 4B (Homo sapiens) (UniProt Q07343); assay: qHTS Assay for Inhibitors of PDE-IV (AID 607; active = well fitted activation curve with a large enough effect in the main read-out, with a control signal flat, not every such curve was filed as active; also: % of control where 0% means no effect)
Sequence of 3',5'-cyclic-AMP phosphodiesterase 4B (Homo sapiens) (Q07343 whole entry, looked up): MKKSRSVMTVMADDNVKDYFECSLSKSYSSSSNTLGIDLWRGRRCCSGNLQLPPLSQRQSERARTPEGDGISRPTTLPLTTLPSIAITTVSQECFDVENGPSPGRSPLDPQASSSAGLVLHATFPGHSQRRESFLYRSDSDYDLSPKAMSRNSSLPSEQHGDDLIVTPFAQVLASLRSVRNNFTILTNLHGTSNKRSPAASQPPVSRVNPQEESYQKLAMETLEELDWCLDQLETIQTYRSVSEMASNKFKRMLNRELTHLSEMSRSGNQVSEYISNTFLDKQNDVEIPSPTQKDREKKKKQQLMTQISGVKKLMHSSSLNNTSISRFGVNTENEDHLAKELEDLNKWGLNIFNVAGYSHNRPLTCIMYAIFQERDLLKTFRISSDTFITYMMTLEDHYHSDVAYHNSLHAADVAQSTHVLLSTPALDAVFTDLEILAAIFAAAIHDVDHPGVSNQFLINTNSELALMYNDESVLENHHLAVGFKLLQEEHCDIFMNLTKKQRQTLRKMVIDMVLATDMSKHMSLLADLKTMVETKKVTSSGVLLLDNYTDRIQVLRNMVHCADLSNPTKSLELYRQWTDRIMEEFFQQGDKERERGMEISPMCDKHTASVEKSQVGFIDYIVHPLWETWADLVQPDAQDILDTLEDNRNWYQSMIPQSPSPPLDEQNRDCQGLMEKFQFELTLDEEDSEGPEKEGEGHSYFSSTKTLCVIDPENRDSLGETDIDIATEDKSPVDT
Method in brief: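 The readout is membrane depolarisation from a cAMP-sensing CNG channel, detected with a potential dye at ex 535/em 590. Cells were HEK293-derived (endogenous PDE-IV) at 1000 cells/well, titrated up to 22.9 uM final.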

[20] = Cell Viability - NIH 3T3 (AID 541); settings: NIH 3T3 cell viability, qHTS; at 92.2 µM (top of the series);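 also: plate controls were DMSO alone for no effect and tamoxifen positive control for full effect; nearly all actives have a fitted effect of over 25% in size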
Method in brief: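 AC50 values reflect concentration-dependent loss of intracellular ATP in NIH 3T3 cells after 40 hr treatment in complete culture medium, quantified by luciferase-based luminescence.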

C[C@]1(O)CC[C@H]2[C@@H]3CCC4=CC(=O)CC[C@]4(C)[C@@]3(F)[C@@H](O)C[C@@]21C
inactive: outcome [1] | Potency [2] | Potency [3] | Potency [4] | outcome [5] | outcome [6] | outcome [7] | caspase-3 activation [8] -1.66% | Potency [9] | outcome [10] | outcome [11] | outcome [12] | outcome [13] | outcome [14] | outcome [15] | outcome [16] | outcome [17] | outcome [18]

CCCCC/C=C\C/C=C\C/C=C\C/C=C\CCCC(=O)NCC(=O)O
inactive: outcome [19]

CCCC(C)(COC(N)=O)COC(N)=O
inactive: outcome [1] | activity change, negative = cytotoxicity [20] -19.1% | Potency [2] | Potency [3] | Potency [4] | outcome [5] | outcome [6] | outcome [7] | caspase-3 activation [8] 0.151% | Potency [9] | outcome [10] | outcome [11] | outcome [12] | outcome [13] | outcome [14] | outcome [15] | outcome [16] | outcome [17] | outcome [18]

CCC(C)(C)c1ccc(O)cc1
inactive: outcome [1] | activity change, negative = cytotoxicity [20] -23.4% | Potency [2] | Potency [3] | Potency [4] | outcome [5] | outcome [6] | outcome [7] | caspase-3 activation [8] -1.04% | Potency [9] | outcome [10] | outcome [11] | outcome [12] | outcome [13] | outcome [14] | outcome [15] | outcome [16] | outcome [17] | outcome [18]

NCCc1ccc(O)cc1
inactive: outcome [1] | Potency [2] | Potency [3] | Potency [4] | outcome [5] | outcome [6] | outcome [19] | outcome [7] | caspase-3 activation [8] 3.49% | Potency [9] | outcome [10] | outcome [11] | outcome [12] | outcome [13] | outcome [14] | outcome [15] | outcome [16] | outcome [17]
active: activity change, negative = cytotoxicity [20] -149%

COP(=S)(OC)Oc1ccc(SC)c(C)c1
inactive: outcome [1] | activity change, negative = cytotoxicity [20] -11.1% | Potency [2] | Potency [3] | Potency [4] | outcome [5] | outcome [6] | outcome [7] | caspase-3 activation [8] 0.672% | Potency [9] | outcome [10] | outcome [11] | outcome [12] | outcome [13] | outcome [14] | outcome [15] | outcome [16] | outcome [17] | outcome [18]

Oc1ccc(Cl)cc1
inactive: outcome [1] | activity change, negative = cytotoxicity [20] 5.07% | Potency [2] | Potency [3] | Potency [4] | outcome [5] | outcome [6] | outcome [7] | caspase-3 activation [8] -0.847% | Potency [9] | outcome [10] | outcome [11] | outcome [12] | outcome [13] | outcome [14] | outcome [15] | outcome [16] | outcome [17] | outcome [18]

COc1c2c(cc3c1OCO3)CCN(C)C2
inactive: outcome [19]

O=C(CCCN1CCC2(CC1)C(=O)NCN2c1ccccc1)c1ccc(F)cc1
inactive: outcome [19]

O=C(O)CCCc1ccc(N(CCCl)CCCl)cc1
inactive: outcome [1] | Potency [2] | outcome [5] | outcome [6] | outcome [19] | Potency [9] | outcome [11] | outcome [12] | outcome [13] | outcome [15] | outcome [16] | outcome [17] | outcome [18]
active: Potency [4] 3.16 µM | caspase-3 activation [8] 96.5%

C[C@]12CCC(=O)C=C1CC[C@@H]1[C@@H]2CC[C@]2(C)C(=O)CC[C@@H]12
active: activity change, negative = cytotoxicity [20] -137% and -117% | Potency [3] 25.1 µM
inactive: outcome [1] | Potency [2] | Potency [4] | outcome [5] | outcome [6] | outcome [7] | caspase-3 activation [8] 7.89% and 0.322% | Potency [9] | outcome [10] | outcome [11] | outcome [12] | outcome [13] | outcome [14] | outcome [15] | outcome [16] | outcome [17] | outcome [18]

O=c1oc2ccccc2c(O)c1Cc1c(O)c2ccccc2oc1=O
inactive: outcome [19]

Clc1ccc(C(c2ccc(Cl)cc2)C(Cl)(Cl)Cl)cc1
active: Potency [2] 50.1 µM | Potency [9] 50.1 µM
inactive: activity change, negative = cytotoxicity [20] -24.2% | Potency [4] | outcome [5] | outcome [7] | caspase-3 activation [8] 7.14% | outcome [10] | outcome [11] | outcome [12] | outcome [13] | outcome [14] | outcome [15] | outcome [17] | outcome [18]

CNC(C)(C)Cc1ccccc1
inactive: outcome [19]

CCC1(CC)C(=O)C=CNC1=O
inactive: outcome [19]
